Measurements reported in PubChem BioAssay (NCATS).
Where “and” joins values, the source holds several entries; their conditions need not be identical. Equal values may be shown once. Results filed as inconclusive are left out. A call without a number means that no potency is given here. Values without a mark were called inactive. Calls of active or inactive are those of the source. The call rests on the fitted dose curve; in most records, active means well fitted inhibition curve with a large enough effect; inconclusive means small, poorly fitted or top-dose-only effect; inactive means flat fitted curve, though single readings scatter.

Legend:
PC26 = experiment: qHTS profiling for inhibitors of Plasmodium falciparum proliferation (AID 504749); conditions: P. falciparum in erythrocytes, SYBR Green DNA, 72 h; series mostly up to 28.7 µM
Procedure, shortened: (§1)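 In a 72 h erythrocytic culture (37 C, humidified, 5% CO2) at 2.5% hematocrit and 0.3% starting parasitemia, compounds were tested; SYBR Green I in detergent lysis buffer stained parasite DNA overnight.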

SC27B = experiment: as above; conditions: P. falciparum in erythrocytes, SYBR Green DNA, 72 h; series mostly up to 28.7 µM
Procedure, shortened: as §1

TAB113 = experiment: as above; conditions: P. falciparum in erythrocytes, SYBR Green DNA, 72 h; series mostly up to 28.7 µM
Procedure, shortened: as §1

TAB165 = experiment: as above; conditions: P. falciparum in erythrocytes, SYBR Green DNA, 72 h; series mostly up to 28.7 µM
Procedure, shortened: as §1

W2 = experiment: as above; conditions: P. falciparum in erythrocytes, SYBR Green DNA, 72 h; series mostly up to 28.7 µM
Procedure, shortened: as §1

CRL-7250 = normal cell line; experiment: Cytotoxic Profiling of Annotated Libraries Using Quantitative High-Throughput Screening (AID 1296008); conditions: Five cell lines viability, CellTiter-Glo ATP luminescence, 48-72 h; max response: hits give low values
Procedure, shortened: (§2)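 Cytotoxicity was measured as CellTiter-Glo ATP luminescence, read after 10 min at room temperature. Compound treatment of the cells lasted 48 or 72 hr at 37 degrees Celsius in a qHTS format.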

HEK293 = experiment: as above; conditions: Five cell lines viability, CellTiter-Glo ATP luminescence, 48-72 h; max response: hits give low values
Procedure, shortened: as §2

NIH3T3 = experiment: as above; conditions: Five cell lines viability, CellTiter-Glo ATP luminescence, 48-72 h; max response: hits give low values
Procedure, shortened: as §2

MKL-1 = experiment: qHTS assay to identify novel small-molecules to repurpose for Merkel cell carcinoma treatment (AID 1296009); conditions: MCC and control cell lines, CellTiter-Glo viability, 72 h; series mostly up to 46 µM
Procedure, shortened: (§3)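 Cell viability measured by CellTiter-Glo following 72 hr compound treatment at 37 degree celsius, with NPC and MIPE libraries tested in 8- and 11-point concentration series.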

MKL-2 = experiment: as above; conditions: MCC and control cell lines, CellTiter-Glo viability, 72 h; series mostly up to 46 µM
Procedure, shortened: as §3

HaCat [1] = experiment: Cytotoxic Profiling of Annotated Libraries Using Quantitative High-Throughput Screening (AID 1296008); conditions: Five cell lines viability, CellTiter-Glo ATP luminescence, 48-72 h; max response: hits give low values
Procedure, shortened: as §2

KB-3-1 = experiment: as above; conditions: Five cell lines viability, CellTiter-Glo ATP luminescence, 48-72 h; max response: hits give low values
Procedure, shortened: as §2

MCC-13 = experiment: qHTS assay to identify novel small-molecules to repurpose for Merkel cell carcinoma treatment (AID 1296009); conditions: MCC and control cell lines, CellTiter-Glo viability, 72 h; series mostly up to 46 µM
Procedure, shortened: as §3

MCC-26 = experiment: as above; conditions: MCC and control cell lines, CellTiter-Glo viability, 72 h; series mostly up to 46 µM
Procedure, shortened: as §3

PC15 = experiment: qHTS profiling for inhibitors of Plasmodium falciparum proliferation (AID 504749); conditions: P. falciparum in erythrocytes, SYBR Green DNA, 72 h; series mostly up to 28.7 µM
Procedure, shortened: as §1

PC49 = experiment: as above; conditions: P. falciparum in erythrocytes, SYBR Green DNA, 72 h; series mostly up to 28.7 µM
Procedure, shortened: as §1

HACAT [2] = experiment: qHTS assay to identify novel small-molecules to repurpose for Merkel cell carcinoma treatment (AID 1296009); conditions: MCC and control cell lines, CellTiter-Glo viability, 72 h; at 44.8 µM (top of the series) unless noted
Procedure, shortened: as §3
Further: nearly all actives have a fitted effect of over 60% in size.
Potency means the concentration at half of the fitted maximal effect.

## CC1=C(/C=C/C(C)=C/C=C/C(C)=C/C(=O)Nc2ccc(O)cc2)C(C)(C)CCC1
PC26
  Potency: 12 µM (active)
SC27B
  Potency: 10 µM (active)
TAB113
  Potency: 11.2 µM (active)
TAB165
  Potency: 10 µM (active)
W2
  Potency: 5.36 µM (active)
CRL-7250
  Potency: 16.8 µM (active)
HEK293
  Potency: 5.96 µM (active)
NIH3T3
  Potency: 21.1 µM (active)
MKL-1
  Potency: 26.6 µM (active)
MKL-2
  Potency: 10.6 µM (active)

## O=C(O)[C@H]1O[C@H](Oc2cc3oc(-c4ccccc4)cc(=O)c3c(O)c2O)[C@H](O)[C@@H](O)[C@H]1O
CRL-7250
  max response: -6.52%
HaCat [1]
  max response: -7.89%
KB-3-1
  max response: 2.26%
MCC-13
  Potency: inactive
MCC-26
  Potency: inactive
MKL-1
  Potency: inactive

## CC(C)(C(=O)NCC(F)(F)C(F)(F)F)C(=O)N[C@@H]1C(=O)Nc2ccccc2-c2ccccc21
CRL-7250
  max response: -11.4%
HaCat [1]
  max response: -2.21%
KB-3-1
  outcome: inactive
NIH3T3
  outcome: inactive
MCC-13
  Potency: inactive
MCC-26
  Potency: inactive

## O=c1c(-c2ccc(O)cc2)coc2cc(O[C@@H]3O[C@H](CO)[C@H](O)[C@H](O)[C@H]3O)ccc12
CRL-7250
  max response: -13.5%
HaCat [1]
  max response: -4.86%
KB-3-1
  outcome: inactive
NIH3T3
  max response: 1.51%
MCC-13
  Potency: inactive
MCC-26
  Potency: inactive
MKL-1
  Potency: inactive
MKL-2
  Potency: inactive

## NS(=O)(=O)c1cccc2c1C(=O)c1cccc(O)c1C2=O
CRL-7250
  Potency: 0.526 µM (active)
HEK293
  Potency: 16.6 µM (active)
NIH3T3
  Potency: 0.935 µM (active)
MCC-26
  Potency: 0.833 µM (active)
MKL-1
  Potency: 0.132 µM (active)
MKL-2
  Potency: 0.264 µM (active)

## CCCCC1C(=O)N(c2ccccc2)N(c2ccccc2)C1=O
PC15
  outcome: inactive
PC49
  outcome: inactive
SC27B
  Potency: inactive
TAB113
  Potency: inactive
CRL-7250
  max response: -3.59%
HaCat [1]
  max response: -4.56%
KB-3-1
  max response: 0.189% and 30.8%
NIH3T3
  max response: -4.9%
MCC-13
  Potency: inactive
MCC-26
  Potency: inactive
MKL-1
  Potency: inactive
MKL-2
  Potency: inactive

## COc1ccc(-c2coc3cc(O)cc(O)c3c2=O)cc1
CRL-7250
  max response: 1.69%
HaCat [1]
  max response: 1.1%
KB-3-1
  outcome: inactive
NIH3T3
  outcome: inactive
MCC-13
  Potency: inactive
MCC-26
  Potency: inactive
MKL-1
  Potency: inactive
MKL-2
  Potency: inactive

## COc1cc(O)c2c(c1)C(=O)c1cc(C)cc(O)c1C2=O
CRL-7250
  outcome: inactive
HaCat [1]
  max response: -5.67%
KB-3-1
  max response: -1.03%
NIH3T3
  outcome: inactive
MCC-13
  Potency: inactive
MCC-26
  Potency: inactive
MKL-1
  Potency: inactive
MKL-2
  Potency: inactive

## COC(=O)N[C@H](C(=O)N1CCC[C@@H]1c1ncc(-c2ccc(-c3ccc(-c4cnc([C@@H]5CCCN5C(=O)[C@@H](NC(=O)OC)C(C)C)[nH]4)cc3)cc2)[nH]1)C(C)C
CRL-7250
  outcome: inactive
HaCat [1]
  outcome: inactive
KB-3-1
  max response: 1.64%
NIH3T3
  max response: 2.81%
HACAT [2]
  outcome: inactive
MCC-13
  Potency: inactive
MKL-1
  Potency: inactive
MKL-2
  Potency: inactive

## CCn1c(C(=O)N(C2CC2)C2CC2)cc2c3c(ncn3C)c(Nc3cc(C)n(C)n3)nc21
CRL-7250
  max response: 3.88% and -9.32%
HaCat [1]
  max response: 2.37% and -28.6%
KB-3-1
  max response: 3.91% and 9.29%
NIH3T3
  Potency: 23.5 µM (active)
MCC-13
  Potency: inactive
MKL-1
  Potency: inactive
MKL-2
  Potency: inactive

## O=c1cc(-c2ccc(O)cc2)oc2cc(O)cc(O)c12
CRL-7250
  max response: -23.1%
HaCat [1]
  max response: -20%
KB-3-1
  max response: 3.99%
MCC-13
  Potency: inactive
MCC-26
  Potency: inactive
MKL-1
  Potency: 2.35 µM (active)
MKL-2
  Potency: 1.66 µM (active)

## CN[C@@H](C)C(=O)N[C@H]1CN(C(=O)CC(C)C)CC[C@H]2CC[C@@H](C(=O)NC(c3ccccc3)c3ccccc3)N2C1=O
HEK293
  max response: -1.1%
HaCat [1]
  Potency: 16.6 µM (active) and 23.1 µM (active)
KB-3-1
  max response: 2.72% and 0.688%
NIH3T3
  max response: -2.17% and -4.72%
MCC-13
  Potency: inactive
MCC-26
  Potency: inactive
MKL-2
  Potency: inactive

## Cn1cc(C=C2C(=O)Nc3cccnc32)c2ccccc21
CRL-7250
  max response: -3.71%
HaCat [1]
  max response: -0.233%
KB-3-1
  max response: 5.23%
MCC-13
  Potency: inactive
MCC-26
  Potency: inactive
MKL-1
  Potency: inactive
MKL-2
  Potency: inactive

## O=C1NC(=O)C(=Cc2ccc(-c3ccc(F)cc3)o2)S1
CRL-7250
  max response: -0.559%
HaCat [1]
  max response: -17.4%
KB-3-1
  max response: -5.29%
MCC-13
  Potency: inactive
MCC-26
  Potency: inactive
MKL-1
  Potency: inactive
MKL-2
  Potency: inactive

## Cc1cc(OCCCc2c(C(=O)O)n(Cc3cccnc3)c3c(-c4c(COc5ccc(N6CCN([S+](C)(=O)[O-])CC6)cc5)nn(C)c4C)cccc23)cc(C)c1Cl
CRL-7250
  max response: -16.6%
HaCat [1]
  max response: -19.1%
NIH3T3
  max response: -3.92%
MCC-13
  Potency: inactive
MCC-26
  Potency: inactive
MKL-1
  Potency: inactive
MKL-2
  Potency: inactive

## NC(=O)c1cnc(-c2ccc(C3(N)CCC3)cc2)c(-c2ccccc2)c1
HEK293
  Potency: 23.5 µM (active) and 18.4 µM (active)
HaCat [1]
  max response: -22.7%
KB-3-1
  max response: -11.5%
MCC-13
  Potency: inactive
MCC-26
  Potency: inactive
MKL-1
  Potency: inactive
MKL-2
  Potency: inactive

## O=C1NC(=O)C(=Cc2cccc(C(F)(F)F)c2)S1
CRL-7250
  outcome: inactive
HaCat [1]
  max response: -6.56%
NIH3T3
  max response: -7.62%
MCC-13
  Potency: inactive
MCC-26
  Potency: inactive
MKL-1
  Potency: inactive
MKL-2
  Potency: inactive
